Experiment in all cases: DAPPL (digital affinity profiling via proximity ligation, sequencing); 10 mM Tris-HCl pH 7.5, 50 mM NaCl, 1 mM DTT, 4% glycerol, room temperature, 30 min; GST-TFs on glutathione beads, 16-mer random dsDNA library, 0.1% formaldehyde crosslink after washing; high values mean tight binding
For experiment [1], the target named is T1, FEV (Homo sapiens, UniProt Q99581 1-238).
T1 sequence: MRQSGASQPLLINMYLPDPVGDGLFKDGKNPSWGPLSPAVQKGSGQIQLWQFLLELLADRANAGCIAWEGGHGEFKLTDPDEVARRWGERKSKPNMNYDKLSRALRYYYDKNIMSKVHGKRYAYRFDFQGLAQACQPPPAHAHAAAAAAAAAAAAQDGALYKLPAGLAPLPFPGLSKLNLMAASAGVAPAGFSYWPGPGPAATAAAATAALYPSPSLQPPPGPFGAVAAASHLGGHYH
Conditions: protein: recombinant; tags: N-terminal GST; dsDNA, one strand shown. In outline:
(§1)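 Binding signal is each hexamer's read frequency for a factor divided by its frequency in the tag-only sample. The factors were GST-fused human transcription factors from yeast, captured on glutathione beads, DNA-barcoded and pooled with that sample. Pools were incubated with 200 nmole of a random double-stranded 16-mer DNA library in Tris/NaCl/DTT/glycerol buffer at room temperature for 30 min, then washed, crosslinked with 0.1% formaldehyde, proximity-ligated with BsaI/T4 ligase (1 h, 37 °C), PCR-amplified and sequenced on an Illumina NextSeq500.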

Experiment [2] concerns the target ETV5 (Homo sapiens, UniProt P41161 1-510). Conditions: protein: recombinant; tags: N-terminal GST; dsDNA, one strand shown. In outline:
as §1

Experiment [3] has as its target HSF1 (Homo sapiens, UniProt Q00613 1-529). The conditions noted are these: protein: recombinant; tags: N-terminal GST; chain copies: 3; dsDNA, one strand shown. In outline:
as §1

For experiment [4], the target named is T2, SPIC (Homo sapiens, UniProt Q8N5J4 1-248).
T2 sequence: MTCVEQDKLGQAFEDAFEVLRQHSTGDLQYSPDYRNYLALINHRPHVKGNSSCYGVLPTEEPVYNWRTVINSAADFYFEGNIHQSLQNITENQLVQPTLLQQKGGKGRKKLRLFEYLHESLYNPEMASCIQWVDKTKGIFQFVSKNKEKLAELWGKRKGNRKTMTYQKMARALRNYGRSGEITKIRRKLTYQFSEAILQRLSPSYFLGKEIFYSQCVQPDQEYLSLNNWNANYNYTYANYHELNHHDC
Conditions: protein: recombinant; tags: N-terminal GST; dsDNA, one strand shown. In a few lines: as §1

The target of experiment [5] is ELF4 (Homo sapiens, UniProt Q99607 1-663). The conditions noted are these: protein: recombinant; tags: N-terminal GST; dsDNA, one strand shown. In outline:
as §1

Experiment [6] has as its target T3, ELK4 (Homo sapiens, UniProt P28324-2 1-405).
T3 sequence: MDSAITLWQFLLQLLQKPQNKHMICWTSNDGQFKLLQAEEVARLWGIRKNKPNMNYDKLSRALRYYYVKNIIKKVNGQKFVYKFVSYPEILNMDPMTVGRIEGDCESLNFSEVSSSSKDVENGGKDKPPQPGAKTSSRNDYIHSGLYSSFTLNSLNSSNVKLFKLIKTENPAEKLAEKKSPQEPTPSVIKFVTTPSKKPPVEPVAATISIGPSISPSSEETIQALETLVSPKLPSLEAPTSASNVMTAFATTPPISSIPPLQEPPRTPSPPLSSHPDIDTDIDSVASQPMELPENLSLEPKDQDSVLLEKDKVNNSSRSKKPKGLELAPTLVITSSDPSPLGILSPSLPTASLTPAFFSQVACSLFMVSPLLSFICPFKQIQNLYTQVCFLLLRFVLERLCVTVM
The conditions noted are these: protein: recombinant; tags: N-terminal GST; dsDNA, one strand shown. In outline: as §1

Experiment [7] has as its target T4, ETV2 (Homo sapiens, UniProt O00321 1-342).
T4 sequence: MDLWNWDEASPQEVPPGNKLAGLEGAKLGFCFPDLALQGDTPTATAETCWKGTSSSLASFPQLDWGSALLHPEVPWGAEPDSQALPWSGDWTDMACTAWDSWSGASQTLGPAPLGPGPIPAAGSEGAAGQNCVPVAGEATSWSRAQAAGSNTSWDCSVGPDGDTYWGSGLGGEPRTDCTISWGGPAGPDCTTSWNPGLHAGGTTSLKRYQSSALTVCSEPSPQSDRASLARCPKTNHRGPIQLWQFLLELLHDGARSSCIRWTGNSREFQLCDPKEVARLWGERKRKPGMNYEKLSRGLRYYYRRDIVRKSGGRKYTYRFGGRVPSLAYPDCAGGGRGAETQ
Conditions: protein: recombinant; tags: N-terminal GST; dsDNA, one strand shown. In a few lines:
as §1

Experiment [8] addresses T5, ELF3 (Homo sapiens, UniProt P78545 1-371).
T5 sequence: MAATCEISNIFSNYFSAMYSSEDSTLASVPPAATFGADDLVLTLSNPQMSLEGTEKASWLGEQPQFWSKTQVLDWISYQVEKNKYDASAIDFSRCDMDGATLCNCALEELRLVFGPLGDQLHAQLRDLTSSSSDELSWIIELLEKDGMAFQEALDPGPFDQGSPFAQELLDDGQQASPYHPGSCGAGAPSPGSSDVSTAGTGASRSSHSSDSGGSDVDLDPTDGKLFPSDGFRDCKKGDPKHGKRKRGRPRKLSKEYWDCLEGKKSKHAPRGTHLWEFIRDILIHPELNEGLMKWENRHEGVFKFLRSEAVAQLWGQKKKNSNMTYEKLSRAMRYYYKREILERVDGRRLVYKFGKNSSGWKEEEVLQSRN
Conditions: protein: recombinant; tags: N-terminal GST; dsDNA, one strand shown. In a few lines: as §1

The target in experiment [9] is CRX (Homo sapiens, UniProt O43186 1-299). Conditions: protein: recombinant; tags: N-terminal GST; dsDNA, one strand shown. In outline: as §1
Experiment [10] addresses ETV1 (Homo sapiens, UniProt P50549 1-477). Conditions: protein: recombinant; tags: N-terminal GST; dsDNA, one strand shown. In outline: as §1
The target in experiment [11] is T6, ERF (Homo sapiens, UniProt P50548 1-548).
T6 sequence: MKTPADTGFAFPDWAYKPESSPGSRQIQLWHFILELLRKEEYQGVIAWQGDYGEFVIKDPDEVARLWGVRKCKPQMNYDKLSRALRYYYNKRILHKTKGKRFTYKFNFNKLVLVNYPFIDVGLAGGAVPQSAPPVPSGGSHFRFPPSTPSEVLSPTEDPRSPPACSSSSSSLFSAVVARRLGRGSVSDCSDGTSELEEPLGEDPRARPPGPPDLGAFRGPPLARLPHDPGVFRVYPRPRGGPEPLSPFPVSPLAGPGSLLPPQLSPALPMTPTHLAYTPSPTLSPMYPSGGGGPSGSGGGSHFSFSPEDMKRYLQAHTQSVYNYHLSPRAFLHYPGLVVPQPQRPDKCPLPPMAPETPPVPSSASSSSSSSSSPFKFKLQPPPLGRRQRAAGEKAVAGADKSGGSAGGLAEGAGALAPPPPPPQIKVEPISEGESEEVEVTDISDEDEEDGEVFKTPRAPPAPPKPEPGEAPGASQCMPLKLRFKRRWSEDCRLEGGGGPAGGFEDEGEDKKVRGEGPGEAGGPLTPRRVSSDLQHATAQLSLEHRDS
Conditions: protein: recombinant; tags: N-terminal GST; dsDNA, one strand shown. In a few lines:
as §1

The target of experiment [12] is T7, ETV3L (Homo sapiens, UniProt Q6ZN32 1-361).
T7 sequence: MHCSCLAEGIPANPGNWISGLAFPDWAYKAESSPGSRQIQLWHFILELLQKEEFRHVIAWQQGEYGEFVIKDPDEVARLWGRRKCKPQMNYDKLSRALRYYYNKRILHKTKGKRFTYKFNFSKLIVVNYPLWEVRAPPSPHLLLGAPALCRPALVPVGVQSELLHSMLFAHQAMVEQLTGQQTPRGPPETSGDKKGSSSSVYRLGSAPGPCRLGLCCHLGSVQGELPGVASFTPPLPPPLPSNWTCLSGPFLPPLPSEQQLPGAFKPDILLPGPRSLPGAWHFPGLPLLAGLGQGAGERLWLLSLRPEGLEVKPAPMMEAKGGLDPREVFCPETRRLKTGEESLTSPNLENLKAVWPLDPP
The conditions noted are these: protein: recombinant; tags: N-terminal GST; dsDNA, one strand shown. In a few lines:
as §1

Experiment [13] concerns the target T8, ETS2 (Homo sapiens, UniProt P15036 1-469).
T8 sequence: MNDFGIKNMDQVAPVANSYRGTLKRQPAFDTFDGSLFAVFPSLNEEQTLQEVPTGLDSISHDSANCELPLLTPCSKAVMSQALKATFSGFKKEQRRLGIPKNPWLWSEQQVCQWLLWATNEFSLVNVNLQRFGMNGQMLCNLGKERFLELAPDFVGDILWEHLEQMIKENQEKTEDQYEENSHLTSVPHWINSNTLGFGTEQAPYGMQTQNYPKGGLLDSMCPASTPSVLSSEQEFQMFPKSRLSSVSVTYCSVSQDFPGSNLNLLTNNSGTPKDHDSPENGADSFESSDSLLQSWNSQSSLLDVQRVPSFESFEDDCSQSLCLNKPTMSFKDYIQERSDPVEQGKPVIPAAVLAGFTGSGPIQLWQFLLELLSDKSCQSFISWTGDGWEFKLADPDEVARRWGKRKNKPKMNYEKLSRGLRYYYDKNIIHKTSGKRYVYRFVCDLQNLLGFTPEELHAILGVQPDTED
The conditions noted are these: protein: recombinant; tags: N-terminal GST; dsDNA, one strand shown. In outline: as §1

In experiment [14] the target is T9, SPDEF (Homo sapiens, UniProt O95238 1-335).
T9 sequence: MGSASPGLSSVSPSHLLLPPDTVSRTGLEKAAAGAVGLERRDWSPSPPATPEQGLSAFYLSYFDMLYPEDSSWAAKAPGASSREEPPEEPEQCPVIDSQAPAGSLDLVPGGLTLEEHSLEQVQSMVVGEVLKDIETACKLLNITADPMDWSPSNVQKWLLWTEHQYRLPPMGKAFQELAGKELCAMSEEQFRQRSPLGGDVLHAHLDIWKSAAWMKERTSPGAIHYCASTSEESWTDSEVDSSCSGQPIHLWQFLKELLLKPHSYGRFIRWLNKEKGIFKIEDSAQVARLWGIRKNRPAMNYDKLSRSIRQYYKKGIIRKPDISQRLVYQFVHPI
Conditions: protein: recombinant; tags: N-terminal GST; dsDNA, one strand shown. In a few lines:
as §1

Experiment [15] deals with T10, ETV7 (Homo sapiens, UniProt Q9Y603 1-341).
T10 sequence: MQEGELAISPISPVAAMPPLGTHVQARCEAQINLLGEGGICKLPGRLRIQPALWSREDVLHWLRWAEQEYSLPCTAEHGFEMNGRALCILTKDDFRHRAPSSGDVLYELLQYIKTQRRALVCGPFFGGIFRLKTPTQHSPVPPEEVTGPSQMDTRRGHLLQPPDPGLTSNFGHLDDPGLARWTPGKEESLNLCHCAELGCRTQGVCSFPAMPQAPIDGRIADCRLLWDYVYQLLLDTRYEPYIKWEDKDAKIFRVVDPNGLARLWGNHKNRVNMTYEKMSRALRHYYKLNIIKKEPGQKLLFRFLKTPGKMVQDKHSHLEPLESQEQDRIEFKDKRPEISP
Conditions: protein: recombinant; tags: N-terminal GST; dsDNA, one strand shown. In a few lines:
as §1

The target in experiment [16] is T11, ELF5 (Homo sapiens, UniProt Q9UKW6-2 1-255).
T11 sequence: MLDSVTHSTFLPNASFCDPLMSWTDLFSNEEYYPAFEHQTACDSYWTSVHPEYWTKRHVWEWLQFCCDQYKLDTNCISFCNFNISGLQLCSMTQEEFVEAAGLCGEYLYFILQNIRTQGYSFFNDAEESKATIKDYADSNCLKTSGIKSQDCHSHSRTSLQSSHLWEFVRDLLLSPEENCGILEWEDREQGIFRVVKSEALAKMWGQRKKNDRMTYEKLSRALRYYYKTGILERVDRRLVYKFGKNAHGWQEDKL
Conditions: protein: recombinant; tags: N-terminal GST; dsDNA, one strand shown. In a few lines: as §1

For experiment [17], the target named is T12, ETV3 (Homo sapiens, UniProt P41162-2 1-143).
T12 sequence: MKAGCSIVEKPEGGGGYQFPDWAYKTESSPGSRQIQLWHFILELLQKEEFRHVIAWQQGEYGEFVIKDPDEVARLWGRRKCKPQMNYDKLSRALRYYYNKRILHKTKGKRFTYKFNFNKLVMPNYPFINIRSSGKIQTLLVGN
The conditions noted are these: protein: recombinant; tags: N-terminal GST; dsDNA, one strand shown. In a few lines:
as §1

Experiment [18] addresses ETV6 (Homo sapiens, UniProt P41212 1-452). Conditions: protein: recombinant; tags: N-terminal GST; dsDNA, one strand shown. In outline: as §1

ETV1, sequence (P50549 whole entry): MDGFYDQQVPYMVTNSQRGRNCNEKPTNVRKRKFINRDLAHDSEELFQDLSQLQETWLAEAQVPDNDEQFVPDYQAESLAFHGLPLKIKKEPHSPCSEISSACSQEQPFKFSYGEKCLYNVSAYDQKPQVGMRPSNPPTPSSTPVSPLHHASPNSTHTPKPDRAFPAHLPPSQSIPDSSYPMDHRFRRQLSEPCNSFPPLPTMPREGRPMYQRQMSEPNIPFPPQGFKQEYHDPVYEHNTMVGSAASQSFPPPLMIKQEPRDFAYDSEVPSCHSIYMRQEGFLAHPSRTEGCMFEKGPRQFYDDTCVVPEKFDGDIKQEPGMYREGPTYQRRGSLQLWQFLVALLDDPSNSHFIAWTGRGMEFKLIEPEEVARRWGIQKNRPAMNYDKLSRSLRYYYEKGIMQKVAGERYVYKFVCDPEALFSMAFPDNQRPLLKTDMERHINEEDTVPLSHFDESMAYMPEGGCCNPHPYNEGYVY
HSF1, sequence (Q00613 whole entry): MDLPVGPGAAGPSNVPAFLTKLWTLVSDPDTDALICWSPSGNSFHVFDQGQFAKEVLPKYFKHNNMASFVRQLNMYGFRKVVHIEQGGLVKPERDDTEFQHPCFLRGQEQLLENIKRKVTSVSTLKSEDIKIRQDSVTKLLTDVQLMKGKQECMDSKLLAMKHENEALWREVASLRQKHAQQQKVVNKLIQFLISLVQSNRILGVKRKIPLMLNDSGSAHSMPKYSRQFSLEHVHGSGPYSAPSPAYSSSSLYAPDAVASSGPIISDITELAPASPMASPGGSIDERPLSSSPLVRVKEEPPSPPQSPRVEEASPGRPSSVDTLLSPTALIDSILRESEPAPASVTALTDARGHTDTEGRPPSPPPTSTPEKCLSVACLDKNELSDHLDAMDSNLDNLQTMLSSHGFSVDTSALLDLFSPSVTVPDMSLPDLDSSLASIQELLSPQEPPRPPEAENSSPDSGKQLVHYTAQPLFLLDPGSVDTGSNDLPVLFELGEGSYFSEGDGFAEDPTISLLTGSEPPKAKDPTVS
ETV6, sequence (P41212 whole entry): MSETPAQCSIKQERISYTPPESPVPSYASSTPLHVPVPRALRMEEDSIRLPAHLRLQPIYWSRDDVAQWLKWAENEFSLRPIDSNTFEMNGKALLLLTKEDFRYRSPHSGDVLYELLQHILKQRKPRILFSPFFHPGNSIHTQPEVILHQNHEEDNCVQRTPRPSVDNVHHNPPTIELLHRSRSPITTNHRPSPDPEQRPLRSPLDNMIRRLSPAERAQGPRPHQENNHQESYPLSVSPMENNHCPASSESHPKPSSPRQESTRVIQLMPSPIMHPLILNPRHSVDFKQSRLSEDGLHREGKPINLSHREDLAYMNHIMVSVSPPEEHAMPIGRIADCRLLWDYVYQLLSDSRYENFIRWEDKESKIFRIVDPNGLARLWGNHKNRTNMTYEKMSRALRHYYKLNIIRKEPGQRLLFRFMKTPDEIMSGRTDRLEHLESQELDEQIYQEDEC
ELF4, sequence (Q99607 whole entry): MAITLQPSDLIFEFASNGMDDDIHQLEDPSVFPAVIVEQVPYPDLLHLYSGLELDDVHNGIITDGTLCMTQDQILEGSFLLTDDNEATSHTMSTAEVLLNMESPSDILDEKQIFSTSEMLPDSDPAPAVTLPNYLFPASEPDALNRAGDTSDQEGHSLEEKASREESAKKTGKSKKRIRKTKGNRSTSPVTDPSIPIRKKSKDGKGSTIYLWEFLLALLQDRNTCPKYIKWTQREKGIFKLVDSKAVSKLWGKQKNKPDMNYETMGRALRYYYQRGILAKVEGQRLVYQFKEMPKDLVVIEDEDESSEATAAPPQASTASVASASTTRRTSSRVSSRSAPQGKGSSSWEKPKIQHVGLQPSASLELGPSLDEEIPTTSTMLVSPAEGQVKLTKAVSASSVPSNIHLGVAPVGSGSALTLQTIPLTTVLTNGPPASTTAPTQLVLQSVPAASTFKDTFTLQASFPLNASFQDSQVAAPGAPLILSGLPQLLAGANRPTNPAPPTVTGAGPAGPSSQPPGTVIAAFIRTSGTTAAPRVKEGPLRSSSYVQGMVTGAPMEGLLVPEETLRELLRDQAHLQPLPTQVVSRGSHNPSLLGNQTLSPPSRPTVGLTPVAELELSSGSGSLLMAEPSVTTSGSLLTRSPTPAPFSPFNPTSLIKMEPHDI
CRX, sequence (O43186 whole entry): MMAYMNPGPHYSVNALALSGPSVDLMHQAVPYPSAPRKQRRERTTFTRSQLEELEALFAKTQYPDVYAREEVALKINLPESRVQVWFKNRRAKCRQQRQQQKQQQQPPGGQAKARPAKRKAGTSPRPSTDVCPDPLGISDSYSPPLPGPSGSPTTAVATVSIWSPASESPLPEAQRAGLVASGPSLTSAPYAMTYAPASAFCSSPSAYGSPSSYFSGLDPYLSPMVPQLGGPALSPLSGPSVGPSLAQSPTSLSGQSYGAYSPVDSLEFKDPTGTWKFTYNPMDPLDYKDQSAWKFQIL
ETV5, sequence (P41161 whole entry): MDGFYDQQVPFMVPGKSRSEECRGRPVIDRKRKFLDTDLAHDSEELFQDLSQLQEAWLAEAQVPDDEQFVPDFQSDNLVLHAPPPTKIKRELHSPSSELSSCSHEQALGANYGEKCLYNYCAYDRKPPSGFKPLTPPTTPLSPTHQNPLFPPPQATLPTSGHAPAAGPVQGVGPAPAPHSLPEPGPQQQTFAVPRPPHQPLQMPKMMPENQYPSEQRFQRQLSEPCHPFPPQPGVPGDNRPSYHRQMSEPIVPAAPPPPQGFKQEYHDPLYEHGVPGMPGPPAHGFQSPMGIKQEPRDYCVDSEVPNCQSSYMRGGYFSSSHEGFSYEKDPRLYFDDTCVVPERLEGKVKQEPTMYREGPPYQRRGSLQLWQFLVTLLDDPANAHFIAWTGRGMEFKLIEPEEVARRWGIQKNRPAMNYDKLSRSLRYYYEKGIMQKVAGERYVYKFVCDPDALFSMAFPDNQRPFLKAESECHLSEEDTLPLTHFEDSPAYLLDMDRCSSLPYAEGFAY

As to CTCTCG, the binding signal in experiment [1] is 1.3 fold enrichment (6-mer frequency, TF over GST control); in [2] it was 1.32 fold enrichment (6-mer frequency, TF over GST control); in experiment [3] it was 1.99 fold enrichment (6-mer frequency, TF over GST control); in [4], 1.3 fold enrichment (6-mer frequency, TF over GST control); in experiment [5], 1.45 fold enrichment (6-mer frequency, TF over GST control); in experiment [6], 1.41 fold enrichment (6-mer frequency, TF over GST control). The binding signal was 1.73 fold enrichment (6-mer frequency, TF over GST control) in experiment [7]; 1.65 fold enrichment (6-mer frequency, TF over GST control) in [8]; 1.32 fold enrichment (6-mer frequency, TF over GST control) in experiment [9]; 1.47 fold enrichment (6-mer frequency, TF over GST control) in [10]; 1.36 fold enrichment (6-mer frequency, TF over GST control) in experiment [11]; 1.42 fold enrichment (6-mer frequency, TF over GST control) in experiment [12]. The binding signal in [13] was 1.4 fold enrichment (6-mer frequency, TF over GST control); in [14] it was 1.16 fold enrichment (6-mer frequency, TF over GST control); in [15], 1.25 fold enrichment (6-mer frequency, TF over GST control); in experiment [16] it was 1.34 fold enrichment (6-mer frequency, TF over GST control); in experiment [17], 1.35 fold enrichment (6-mer frequency, TF over GST control); in [18], 1.31 fold enrichment (6-mer frequency, TF over GST control).

These data come from PMC7862700, “An all-to-all approach to the identification of sequence-specific readers for epigenetic DNA modifications on cytosine”.
